Bioassay records from PubChem.
The list is not random: actives were taken first. Their share in the collection is about 21%.
HCV inh: blocks hepatitis C virus; Huh7.5.1 HCVcc-Cre infection, luciferase reporter, 44 h; Potency, µM (series often up to 41.8 µM), for the others: top-dose activity change, negative = inhibition, usual class: inhibitors; 340,000 compounds, 3.4% hits; also: potency is read from the fitted curve at half-maximal effect; % is scaled to controls: 0 for no effect and ±100 for the full control effect
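Antiviral activity was scored by luciferase reporter output from cells infected with HCVcc-Cre (~0.5 moi) in presence of compound, 44 h infection period, cells seeded 1,000/well 4 h prior.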
Pf growth 96h: P. falciparum growth inhibition at 96 hours. P. falciparum luciferase reporter growth, 96 h. Potency, µM (doses to about 28.7 µM), inactives show at the top dose activity change, negative = inhibition, usual class: inhibitors. 320,000 compounds, 6.9% hits. AID 504834; also: potency is read from the fitted curve at half-maximal effect; % is scaled to controls: 0 for no effect and ±100 for the full control effect
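Parasite growth measured via integrated firefly luciferase reporter in P. falciparum. Infected erythrocytes at 2% hematocrit, 0.05% parasitemia final were treated 96 hours at 37 C under 5% CO2, and luminescence was read.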
Pf growth 48h: P. falciparum growth inhibition at 48 hours (one generation). P. falciparum luciferase growth in erythrocytes, 48 h. Potency, µM (series often up to 28.7 µM), without a hit: at the top dose activity change, negative = inhibition, actives largely listed as inhibitors. 310,000 compounds, 5.9% hits. AID 504832; also: potency is read from the fitted curve at half-maximal effect; % is scaled to controls: 0 for no effect and ±100 for the full control effect
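Read-out is firefly luciferase luminescence from an integrated reporter in P. falciparum, so falling signal marks reduced parasite growth. Infected erythrocytes were at 2% hematocrit and 0.1% parasitemia (final) in Albumax-supplemented RPMI 1640.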
Cycloheximide cs: counter-screen for Shiga toxin inhibitors: cycloheximide protein synthesis inhibition; cell reporter, cycloheximide protein synthesis inhibition counterscreen; max response, %; 300,000 compounds, 12% hits; in the data active = max response mostly above about 13%, no sharp cut-off; inactive = mostly below about 14%; also: read at 38.3 µM for the half of the compounds with a filed dose; 0% is about no effect
Shiga inhibitor: blocks Shiga toxin action in Vero cells. Vero cells, Shiga toxin protein synthesis inhibition reporter. AID 2315. inhibition, % at 38.7 µM. 290,000 compounds, 9.2% hits; in the data active = inhibition mostly above about 28%, no sharp cut-off; inactive = mostly below about 43%; also: 0% is about no effect
HCMV inh: human cytomegalovirus inhibition. HFF cells, HCMV-luciferase reporter, 72 h; hits give low values. activity change, negative = inhibition, % at 57.5 µM. 410,000 compounds, 4.5% hits; in the data active = activity change below about -60%; inconclusive = no clear call, values can overlap the other calls; inactive = above about -39%; also: % is scaled to controls: 0 for no effect and ±100 for the full control effect
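Luciferase read-out from HCMV-luciferase-infected HFFs (MOI 1 PFU/cell) 72 h post infection at 37C; compounds added after 16 h cell attachment; activity normalized between buffer-only basal and Salinomycin (10uM) inhibitor controls.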
Starred values were filed as active, the others as inactive; ? = inconclusive; . = not tested or not shown; ! = a repeat was not active; [ ] = remark or other dose. Unless noted, calls follow the shape of the dose curve; as a rule, active = well fitted inhibition curve with a large enough effect; inconclusive = small, poorly fitted or top-dose-only effect, or another doubt; inactive = no such curve, though single readings can be large or run the other way.

SMILES	HCV inh	Pf growth 96h	Pf growth 48h	Cycloheximide cs	Shiga inhibitor	HCMV inh
COc1ccc(S(=O)(=O)n2cccc2)cc1OC	-11.9%	-0.9%	15.1%	0.9	12.5	11.2
C[N+]1(C)[C@@H]2CC[C@H]1CC(OC(=O)C(c1ccccc1)c1ccccc1)C2 (stereo partly drawn)	-27.4%	3.29µM*	2.33µM*	-1.1	19.3	-13.8
Cc1cccc2cc(C(c3nnnn3Cc3ccccc3)N3CCCc4ccccc43)c(=O)[nH]c12 (stereo not drawn)	.	?	.	11.1	3.6	-82.7*
CC(C)NC(=S)NC(c1ccccc1)(c1ccccc1)c1ccccc1	?	8.28µM*	6.57µM*	4.8	2.3	?
CCOC(=O)c1sc(NC(=O)CCCn2nc([N+](=O)[O-])c(Cl)c2C)c(C(=O)OCC)c1C	-14.4%	1.31µM*	2.3%	-0.7	-1.4	-38.8
N#Cc1cccc(NC(=O)c2ccccc2C(=O)O)c1	-7.9%	7.7%	20.1%	2.9	-17.1	18.1
CC(C)c1ccc(N(C(=O)c2csnn2)C(C(=O)NC2CCCC2)c2cccnc2)cc1 (stereo not drawn)	0.8%	?	?	-4.8	-5.4	-20.1
C/C=C(\C)C(=O)Nc1cccc(C2=NOC3(C2)C[C@H](C(N)=O)N(C(=O)C(c2ccccc2)c2ccccc2)C3)c1 (stereo partly drawn)	?	11.7µM*	9.28µM*	-1.1	25.1	-13.5
C/C=C\C(=O)Nc1cccc(C2=NOC3(C2)C[C@@H](C(N)=O)N(C(=O)CC(c2ccccc2)c2ccccc2)C3)c1 (stereo partly drawn)	?	13.1µM*	10.4µM*	-2.6	-7.8	-28.0
Cc1ccnn1CC(=O)N/N=C/c1ccc2c(c1)OCO2	22.3%	13.7%	13.0%	17.9*	37.3	49.7
CCN1C(C)=CC(=O)[C@@H](O)[C@H]1c1ccccc1Br	11.3%	.	.	.	.	11.0
CCN(CC)S(=O)(=O)c1ccc2[nH]cc(C(=O)NCCc3ccc(OC)c(OC)c3)c(=O)c2c1	10.5%	8.28µM*	?	-1.3	-9.4	-3.7
CCN(CC)CCOc1ccc(/C(=C(/Cl)c2ccccc2)c2ccccc2)cc1	7.94µM*	9.28µM*	9.28µM*!	-3.6	5.1	-70.5*!
Cc1nc(N2CCN(Cc3ccccc3)CC2)nc2c1C(=O)CCC2	?	-4.0%	?	0.9	9.1	-97.0*
O=C(c1cccc([N+](=O)[O-])c1)c1ccccn1	3.1%	37.0%	43.8%	1.3	4.8	-29.8
N#C/C(=N\Nc1ccc(F)cc1)C(=N)N1CCCCC1	-18.0%	.	119.7%	46.6*	112.3*	118.9
O=c1c(/C=N\NS(=O)(=O)c2ccccc2)coc2ccc(Cl)cc12	-7.5%	22.4%	5.2%	-1.1	-8.3	-23.9
Cc1ccc(NC(=O)C(=O)NCC(c2ccc3c(c2)OCO3)N2CCN(c3ccccc3)CC2)cc1 (stereo not drawn)	.	.	.	.	.	-3.7
COc1ccc2c(c1)OC/C(=C/c1cccs1)C2=O	0.6%	2.94µM*	281.4%	44.5*	73.4*	32.1
COc1ccc(C=C2C(=O)OC(C)(C)OC2=O)cc1OC	9.9%	?	-0.1%	-2.5	-8.6	-19.6
CCOc1ccc2c(c1)C(c1ccccc1)=NNC(c1ccccc1)=N2	-0.8%	-19.8%	?	45.4*	57.4*	-12.0
CC1=CCC2C(=O)N(c3cccc(C(=O)Nc4ccccc4Cl)c3)C(=O)C2C1 (stereo not drawn)	16.6%	-19.8%	-6.9%	7.2	9.6	5.8
Cn1c2ccc(F)cc2c2nc3ccccc3nc21	?	?	4.3%	11.3	2.4	155.5
CCOC(=O)c1sc(=S)n(C)c1NC(=O)c1ccc(OC)cc1	14.9%	29.4%	4.5%	-3.3	8.0	-12.3
Cc1c(C(=O)NC(C)c2ccncc2)oc2ccccc12 (stereo not drawn)	-4.9%	.	?	1.7	-1.4	14.4
SMILES	HCV inh	Pf growth 96h	Pf growth 48h	Cycloheximide cs	Shiga inhibitor	HCMV inh
CCN(CC)c1ccc(S(=O)(=O)N2CCOCC2)cc1NC(=O)COC(=O)/C=C/c1ccc(C)o1	?	-6.2%	?	.	.	-19.6
COc1cccc(CC(=O)Nc2ccc3nc(Nc4cccc(C(F)(F)F)c4)cc(C)c3c2)c1	.	.	.	.	.	-71.8*
O=C(NN=Cc1ccc2c(c1)OCO2)c1ccccc1	5.0%	.	.	.	.	33.3
COc1ccc(-n2cc(-c3ccc4c(c3)OCO4)n(CC(=O)Nc3cccc(C)c3)c2=O)cc1	.	.	.	.	.	22.2
CCn1c(C)c2c(C)nnc(C)c2c1C	?	?	10.6%	-3.6	-2.7	-7.6
C/C=C/C(=O)Nc1cccc(C2=NOC3(C2)C[C@@H](C(N)=O)N(C(=O)C(c2ccccc2)c2ccccc2)C3)c1 (stereo partly drawn)	?	13.1µM*	11.7µM*	-1.2	-6.2	12.7
Clc1cccc(C2Nc3cccc4cccc(c34)N2)c1	17.5%	62.7%	7.38µM*	0.5	-7.5	43.3
Cc1ccc(Cl)cc1Nc1nc(-c2cccnc2)cs1	?	-7.2%	?	17.2*	.	?
CCCCc1nc2ccccc2c(=O)n1-c1ccccc1O	-5.6%	?	?	7.5	-1.0	-20.3
Oc1ccc(C=NN=C2c3ccccc3-c3ccccc32)c(O)c1	?	.	.	.	.	-11.5
COc1ccccc1CC(=O)Nc1ccc2nc(Nc3cccc(C(F)(F)F)c3)cc(C)c2c1	.	.	.	.	.	-67.2*
CCOC(=O)C(NC(=O)C(Cc1ccc(N(CCCl)CCCl)cc1)NC(C)=O)C(C)C (stereo not drawn)	-13.7%	3.6%	-18.2%	-2.2	5.7	54.3
C/C(CCc1ccc2c(c1)OCO2)=N\NC(=O)c1ccc(C)cc1C	11.9%	24.8%	25.6%	39.1*	76.8*	5.5
c1ccc(-c2csc(Nc3cccnc3)n2)cc1	?	-2.3%	109.3%	53.7*	118.3*	95.6
O=C1Nc2cccnc2N(C(=O)CCl)c2ccccc21	15.8µM*	?	0.5%[0.00184 µM]	-2.5	21.8	?
COC(=O)c1ccc(NC(=O)CCn2cnnn2)c(C)c1	.	.	.	.	.	17.2
